From PubChem BioAssay AID1159580 (chemical genetic matrix, 2015)
“And” between values parts separate entries of the source, which are not always exact repeats. Equal entries are not always repeated. Among all 5,500 compounds or so, about 2,000 (36%) were called active. Roughly 18% stayed inconclusive and do not appear here. Rule as the data show it: active = normalized growth mostly below about 0.91 (no sharp cut-off); inconclusive = no clear call, values can overlap the other calls; inactive = mostly above about 0.92. The list shows a part of the results.

Assay: chemical genetic growth profiling, strain panel (AID 1159580);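 also: tested at 20 µM; growth read once vehicle control cultures reached saturation at 30 °C; 1 = growth at the plate median or of vehicle wells; lower values mean less growth of the strain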
Conditions: S. cerevisiae deletion strains, growth OD

Measured: normalized growth

Cc1ccc(/C(=C\CN2CCCC2)c2ccccn2)cc1
inactive: locus YAL013W, strain DEP1, stronger effect = lower value 1.01 | locus YAL021C, strain ccr4, stronger effect = lower value 0.99 | locus YAL026C, strain drs2, stronger effect = lower value 0.992 | locus YAL030W, strain snc1, stronger effect = lower value 1.03 | locus YAL040C, strain CLN3, stronger effect = lower value 1.02 | locus YBL061C, strain skt5, stronger effect = lower value 1.02 | locus YBR009C, strain hhf1, stronger effect = lower value 0.971 | locus YBR021W, strain FUR4, stronger effect = lower value 1 | locus YBR023C, strain chs3, stronger effect = lower value 1.01 | locus YBR171W, strain sec66, stronger effect = lower value 1.02 | locus YBR229C, strain ROT2, stronger effect = lower value 1.01 | locus YBR231C, strain swc5, stronger effect = lower value 1.04 | locus YBR279W, strain paf1, stronger effect = lower value 0.991 | locus YCL011C, strain gbp2, stronger effect = lower value 0.99 | locus YCL016C, strain dcc1, stronger effect = lower value 0.975 | locus YCL029C, strain bik1, stronger effect = lower value 1 | locus YCL061C, strain MRC1 (second series), stronger effect = lower value 0.99 | locus YCL061C, strain MRC1, stronger effect = lower value 1.02 | locus YCL069W, strain vba3, stronger effect = lower value 1.01 | locus YCR088W, strain abp1, stronger effect = lower value 1.02 | locus YDL005C, strain med2, stronger effect = lower value 1.01 | locus YDL035C, strain GPR1, stronger effect = lower value 1.02 | locus YDL040C, strain nat1, stronger effect = lower value 1.01 | locus YDL074C, strain BRE1, stronger effect = lower value 1.01 | locus YDL101C, strain DUN1, stronger effect = lower value 1.01 | locus YDL134C, strain PPH21, stronger effect = lower value 1.01 | locus YDL185W, strain tfp1, stronger effect = lower value 1.01 | locus YDL192W, strain arf1, stronger effect = lower value 1 | locus YDR001C, strain nth1, stronger effect = lower value 1 | locus YDR069C, strain doa4, stronger effect = lower value 1.02 | locus YDR101C, strain arx1, stronger effect = lower value 0.997 | locus YDR137W, strain rgp1, stronger effect = lower value 0.993 | locus YDR150W, strain NUM1, stronger effect = lower value 1.02 | locus YDR159W, strain sac3, stronger effect = lower value 0.933 | locus YDR162C, strain NBP2, stronger effect = lower value 1.01 | locus YDR195W, strain ref2 0.993 | locus YDR297W, strain sur2, stronger effect = lower value 1.02 | locus YDR318W, strain mcm21, stronger effect = lower value 0.995 | locus YDR334W, strain swr1, stronger effect = lower value 0.991 | locus YDR335W, strain msn5, stronger effect = lower value 1.01 | locus YDR363W, strain ESC2, stronger effect = lower value 0.965 | locus YDR388W, stronger effect = lower value 0.998 | locus YDR392W, strain spt3, stronger effect = lower value 0.927 | locus YDR502C, strain sam2, stronger effect = lower value 0.995 | locus YEL003W, strain gim4, stronger effect = lower value 1.04 | locus YEL037C, strain rad23, stronger effect = lower value 1.01 | locus YEL061C, strain CIN8 (second series), stronger effect = lower value 1.01 | locus YEL061C, strain CIN8, stronger effect = lower value 1.01 | locus YER002W, strain NOP16, stronger effect = lower value 1 | locus YER015W, strain faa2, stronger effect = lower value 1.01 | locus YER016W, strain bim1, stronger effect = lower value 0.995 | locus YER110C, stronger effect = lower value 0.995 | locus YER111C, strain swi4, stronger effect = lower value 1 | locus YER155C, strain BEM2 (second series), stronger effect = lower value 1.05 | locus YER155C, strain BEM2, stronger effect = lower value 1 | locus YER167W, strain BCK2, stronger effect = lower value 1.01 | locus YFR010W, strain ubp6, stronger effect = lower value 1.01 | locus YGL078C, strain dbp3, stronger effect = lower value 0.993 | locus YGL086W, strain mad1, stronger effect = lower value 0.996 | locus YGL167C, strain pmr1, stronger effect = lower value 1.01 | locus YGL173C, strain kem1, stronger effect = lower value 1.04 | locus YGL227W, strain vid30, stronger effect = lower value 1.01 | locus YGL240W, strain doc1, stronger effect = lower value 1.03 | locus YGL248W, strain PDE1, stronger effect = lower value 1 | locus YGL253W, strain hxk2, stronger effect = lower value 0.98 | locus YGR078C, strain PAC10, stronger effect = lower value 1.01 and 0.984 | locus YGR135W, strain pre9, stronger effect = lower value 0.997 | locus YGR229C, strain SMI1, stronger effect = lower value 1.01 and 0.973 | locus YGR252W, strain gcn5, stronger effect = lower value 0.98 | locus YHR013C, strain ard1, stronger effect = lower value 0.999 | locus YHR027C, strain rpn1, stronger effect = lower value 1.01 | locus YHR030C, strain SLT2, stronger effect = lower value 1.02 and 0.995 | locus YHR079C, strain IRE1 (second series), stronger effect = lower value 0.998 | locus YHR079C, strain IRE1, stronger effect = lower value 1.02 | locus YHR094C, strain hxt1, stronger effect = lower value 0.999 | locus YHR129C, strain ARP1, stronger effect = lower value 1.01 | locus YHR142W, strain chs7, stronger effect = lower value 1.01 | locus YHR200W, strain rpn10, stronger effect = lower value 1 | locus YIL066C, strain RNR3, stronger effect = lower value 1.02 | locus YIL073C, strain SPO22, stronger effect = lower value 1.01 | locus YIL125W, strain kgd1, stronger effect = lower value 1 | locus YIR030C, strain dcg1, stronger effect = lower value 0.995 | locus YJL092W, strain hpr5, stronger effect = lower value 1.02 | locus YJL095W, strain BCK1 (second series), stronger effect = lower value 1.03 | locus YJL095W, strain BCK1, stronger effect = lower value 0.997 and 1.01 | locus YJL115W, strain asf1, stronger effect = lower value 1 | locus YJL129C, strain trk1, stronger effect = lower value 1.03 | locus YJL134W, strain LCB3, stronger effect = lower value 1.01 | locus YJL154C, strain vps35, stronger effect = lower value 1.01 | locus YJL164C, strain tpk1, stronger effect = lower value 0.979 | locus YJL166W, strain qcr8, stronger effect = lower value 1.04 | locus YJL168C, strain set2, stronger effect = lower value 1 | locus YJL187C, strain SWE1 (second series), stronger effect = lower value 1.02 | locus YJL187C, strain SWE1, stronger effect = lower value 1.02 | locus YJR043C, strain POL32, stronger effect = lower value 0.991 | locus YJR066W, strain TOR1, stronger effect = lower value 0.955
